Calls of active or inactive are those of the source.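 Rule for the calls: active = inhibition above 20% together with a positive visual image hit; inconclusive = visual image hit but inhibition not above 20%; inactive = no visual image hit.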

The record followed here is PubChem BioAssay.

A short description of the assay: inhibitors of TNFa-induced NFkB p65 translocation, primary screen, imaging, HUVEC, MLSMR starter and 10KST1 sets (AID 438).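 For inhibition: signal is the nuclear over cytoplasmic p65 intensity ratio per well.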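 Note: compound added about 3h40 before a 20 min TNFalpha stimulation.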 The settings on record: HUVEC TNFa-induced p65 nuclear translocation; cell count: measured here: nuclei count (cytotoxicity indicator), at 2.08 µM; inhibition: at 2 µM, stronger effect = higher value, 0% TNFa-plus-vehicle, 100% no-TNFa wells.
As usually defined, the inhibition is the change of the read-out against control, counted positive when it falls. For `COC(=O)c1sc(S(=O)(=O)NCc2cccs2)c(C(=O)OC)c1C`, the cell count came to 608 and the inhibition is -16.4% (inactive).

Turning to `CS(=O)(=O)N1CCN(c2ccccc2NC(=O)c2cccs2)CC1`, the inhibition is 0.5% (inactive) and the cell count is 629.

For `O=C(Nc1ccccc1)C1=C(O)CC(c2ccoc2)CC1=Nc1ccccc1` (stereo not given), the inhibition was -2.1% (inactive) and the cell count came out at 321.

In the case of `CCCCCc1c(C)nc(N2CCc3ccccc32)[nH]c1=O`, the cell count was found to be 398 and the inhibition is -2.2% (inactive).

`CCOC(=O)c1cccc(NC(=O)CNS(=O)(=O)c2cccs2)c1`: the cell count stood at 445 and the inhibition was 6.8% (inactive).

Regarding `CN(C)CCCN1C(=O)CSC1c1ccccc1` (stereo not given), the inhibition was -8.9% (inactive) and the cell count stood at 607.

On to `COc1cc2c(cc1OC)-c1nnc(-c3cccs3)n1C(C)(C)C2`, for which the cell count worked out at 814 and the inhibition was 1.2% (inactive).

As to `Cn1cc(Br)c(C(=O)NC2CCCCC2)n1`, the cell count was found to be 483 and the inhibition was -5.1% (inactive).

In the case of `COC(=O)c1ccc(CNC(=O)CSc2nc3sc(C)c(C)c3c(=O)n2C)o1`, the cell count amounted to 319 and the inhibition was 3.3% (inactive).

As to `Cn1c(=O)c2c(nc(NCCCO)n2C/C=C/c2ccccc2)n(C)c1=O`, the cell count came out at 401 and the inhibition was -1.8% (inactive).

Turning to `CCOC(=O)N1CCN(CCC(=O)c2ccc(Cl)cc2)CC1`, the cell count worked out at 533 and the inhibition was -10.6% (inactive).

Turning to `CCOC(=O)C1CCCN(c2c(NCc3ccco3)c(=O)c2=O)C1` (stereo not given), the inhibition was -7.3% (inactive) and the cell count stood at 614.

For `CCCCn1c(CNC(=O)CCC)nc2ccccc21`, the inhibition is 3.9% (inactive) and the cell count is 635.

`CCC(c1nnnn1C(C)(C)C)N1CCN(C2CCCC2)CC1` (stereo not given): the inhibition is 1.3% (inactive) and the cell count was determined as 450.

`CC(C)(C)c1nnc(NC(=O)C2CCN(c3ncccn3)CC2)s1`: the inhibition was -9.2% (inactive) and the cell count stood at 547.

As to `CCN1CCN(C(CNC(=O)c2ccc3c(c2)OCO3)c2cccnc2)CC1` (stereo not given), the inhibition is -13.5% (inactive) and the cell count came out at 796.

As for `COc1ccc(C(=O)CSc2nnc(C3CCCCC3)n2N)c(OC)c1`, the inhibition was -11.9% (inactive) and the cell count turned out to be 419.

As for `COC(=O)c1c(NC(=O)CSc2nnnn2C)sc(C)c1C`, the inhibition is -0.5% (inactive) and the cell count is 446.

Take `CCOC(=O)C(C)(C)Sc1nc2c(cnn2-c2ccc(Cl)cc2)c(=O)[nH]1`: the cell count is 623 and the inhibition is -5.2% (inactive).

In the case of `O=c1ccc2cc3c([nH]c4ccc(Br)cc43)oc-2c1O`, the inhibition was 4.7% (inactive) and the cell count came out at 447.

Consider `O=C(OCC(=O)N1CCCC1)c1ccccc1OCc1ccccc1`, for which the cell count came out at 576 and the inhibition was -10.8% (inactive).

Regarding `Cc1ccc2cc(CN(Cc3ccc4c(c3)OCO4)Cc3nnnn3Cc3ccco3)c(=O)[nH]c2c1C`, the inhibition was 0.9% (inactive) and the cell count was determined as 338.

For `COc1ccc(Br)cc1S(=O)(=O)N1CC(C)OC(C)C1` (stereo not given), the cell count is 359 and the inhibition was 2.8% (inactive).

For `CCc1nnc(NC(=O)c2cc3ccccc3oc2=O)s1`, the cell count came to 597 and the inhibition is -9.6% (inactive).

For `O=c1c[n+]([O-])c2ccccc2n1OCc1c(F)cccc1F`, the cell count is 744 and the inhibition was -6% (inactive).

For `Cc1ccc(-n2cnnn2)c2cccnc12`, the cell count came to 658 and the inhibition is -9.3% (inactive).

Take `O=C(c1ccc(S(=O)(=O)N2CCOCC2)cc1)N(c1ccc(F)cc1)C1C=CS(=O)(=O)C1` (stereo not given): the inhibition is -19.7% (inactive) and the cell count is 774.

Take `Cn1c(=O)c2c(nc(CN3CCCCC3)n2CCc2ccccc2)n(C)c1=O`: the inhibition was -1% (inactive) and the cell count was 363.

On to `O=C(CCNS(=O)(=O)c1ccc(Cl)cc1)NCc1ccccn1`, for which the cell count came out at 609 and the inhibition is -21.1% (inactive).

For `CCOC(=O)CNC(=O)Nc1nnc(-c2ccc(OCC)cc2)o1`, the inhibition is -30.9% (inactive) and the cell count was 486.

Regarding `CN(C)S(=O)(=O)c1ccc(Oc2ccc(S(=O)(=O)N(C)C)cc2)cc1`, the inhibition was -4.4% (inactive) and the cell count is 273.

`CCCCc1c(O)nc(N2CCN(Cc3ccccc3)CC2)[nH]c1=O`: the inhibition is -2.5% (inactive) and the cell count came out at 402.

With `CCCc1cc(=O)[nH]c(SCc2ccccc2)n1`, the inhibition is 6.7% (inactive) and the cell count amounted to 651.

As to `CCOC(=O)N1CCC(c2cc(=O)n3[nH]cc(C(=O)OC)c3n2)CC1`, the inhibition was 6.8% (inactive) and the cell count is 534.

`c1ccc(C2(Cn3ccc4ccccc43)OCCO2)cc1`: the cell count turned out to be 311 and the inhibition was -13% (inactive).

Turning to `O=C(Nc1ccccc1)N(O)c1ccc(Cl)cc1`, the inhibition was -11.4% (inactive) and the cell count was 284.

As to `S=c1[nH]nc(-c2cccc(Br)c2)o1`, the inhibition was 12.7% (inactive) and the cell count turned out to be 242.

Turning to `N#CC1=C(N)C(C#N)(C#N)[C@H](c2ccsc2)[C@H]2COCC=C12`, the cell count was 337 and the inhibition is 5.5% (inactive).

As to `COC(=O)CCC(=O)Nc1cccc(Br)c1`, the inhibition was -5.7% (inactive) and the cell count was found to be 495.

Turning to `C=CCOC(=O)C1=C(C)OC(N)=C(C#N)C1c1ccc2c(c1)OCO2` (stereo not given), the inhibition is 13.4% (inactive) and the cell count worked out at 229.
